Bioassay records (PubChem BioAssay)
Most compounds without a hit are left out; they make up all but 1.5% or so of the library.
BLM helicase inh: blocks DNA unwinding by human BLM helicase | Potency, µM (doses to about 56.1 µM), actives largely listed as inhibitors | 350,000 compounds, 0.2% hits | recombinant BLM DNA unwinding, fluorescence dequenching | P54132; further: nearly all actives have a fitted effect of over 35% in size
WRN helicase inh: WRN helicase (human) inhibition | 360,000 compounds, 0.46% hits | WRN helicase unwinding, fluorescent forked duplex, kinetic | Potency, µM (series often up to 114 µM), most hits filed as inhibitors; further: nearly all actives have a fitted effect of over 55% in size
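Kinetic red-fluorescence monitoring (525/598 nm) tracks WRN helicase activity after 100 nM fluorophore-quencher forked duplex and 2 mM ATP are added to 20 nM enzyme pretreated 15 min at room temperature with compound.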
FEN1 inhibitor: blocks human flap endonuclease 1; Potency, µM (doses to about 114 µM), most hits filed as inhibitors; Recombinant FEN1 flap cleavage, fluorescence, 15 min; P39748; 390,000 compounds, 0.35% hits; further: nearly all actives have a fitted effect of over 65% in size
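Reaction started by adding substrate (50 nM final) to 10 nM enzyme after 15 min room-temperature compound preincubation. Reads at 0 and 15 min, with data normalized and fitted to a four-parameter Hill equation.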
PI5P4Ka inh: blocks human PI5P4K alpha kinase activity | PI5P4Kalpha enzyme, ADP-Glo luminescence, 60 min; stronger effect = lower value | 330,000 compounds, 1.2% hits | P48426 | max response, % | AID 652105; active means max response of -50% or lower; inconclusive means between -30% and -50%; inactive means -30% or higher; further: value at the top dose of about 77 µM
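Controls without substrate or without enzyme flank wells where PI5P4Kalpha converts substrate using 5 microM ATP (final). Incubation lasts 60 minutes at room temperature; ADP formed is read by ADP-Glo luminescence.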
RECQ1 inh-1: blocks DNA unwinding by human RECQ1 | RECQ1 DNA unwinding, red fluorescence kinetic read | AID 2549 | Potency, µM (top dose mostly 57.3 µM), actives largely listed as inhibitors | P46063 | 240,000 compounds, 0.54% hits; further: nearly all actives have a fitted effect of over 30% in size
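50 nM RECQ1T1 preincubated 15 min with compound in Tris pH 8.0 buffer with MgCl2, DTT, Tween-20 and 2.5 ug/ml poly(dI-dC); started with 200 nM TAMRA/BHQ-2 forked duplex and 2 mM ATP. Unwinding read as fluorescence (525/598 nm), two reads 2 h apart.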
APE1 inh: blocks human APE1 abasic DNA cleavage. P27695. recombinant APE1, TAMRA/BHQ-2 abasic DNA cleavage fluorescence. Potency, µM (doses to about 65.8 µM), hits mostly inhibitors. 350,000 compounds, 0.35% hits; further: nearly all actives have a fitted effect of over 55% in size
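Incision of a quenched TAMRA/BHQ-2 THF abasic-site duplex (50 nM) by 0.75 nM APE1, after 15 min compound preincubation, measured as fluorescence increase over three 60 s reads. Values normalized to buffer, DMSO and NSC13755 control wells.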
RECQ1 inh conf: confirmation of human RECQ1 helicase inhibitors | shares compounds with RECQ1 inh-1 | RECQ1 helicase DNA unwinding, fluorescence | Potency, µM (titrated, usually from 229 µM), hits mostly inhibitors | 610 compounds, 28% hits | AID 2708; further: nearly all actives have a fitted effect of over 45% in size
ADP FP counter: displaces ADP in a fluorescence polarization counter-screen for RECQ1 hits | shares compounds with RECQ1 inh-1 | Potency, µM (doses to about 228 µM), hits mostly inhibitors | AID 2711 | 530 compounds, 27% hits | ADP fluorescence polarization displacement counterscreen; further: nearly all actives have a fitted effect of over 45% in size
RECQ1 inh-2: blocks human RECQ1 DNA unwinding | shares compounds with RECQ1 inh-1 | recombinant RECQ1 DNA unwinding, red fluorescence | Potency, µM (doses to about 119 µM), most hits filed as inhibitors | 1,100 compounds, 15% hits | AID 504841; further: nearly all actives have a fitted effect of over 50% in size
Numbers stand for hits; - = inactive; ? = inconclusive; . = no result given; [ ] = another dose, or the depositor's remark. Unless noted, the call rests on the fitted dose curve; in most records, active means well fitted curve in the direction sought with a large enough effect; inconclusive means small, poorly fitted or top-dose-only effect, or another doubt; inactive means no such curve, though single readings can be large; an effect the other way counts as inactive or inconclusive.

SMILES	BLM helicase inh	WRN helicase inh	FEN1 inhibitor	PI5P4Ka inh	RECQ1 inh-1	APE1 inh	RECQ1 inh-2	others
Cc1cccc(-n2c(=O)c(C#N)cc3c(=O)n4ccccc4nc32)c1	-	-	-	-	-	-	.
COc1cccc(C(=O)Nc2cc(-c3ccccc3)nn2-c2ccccc2)c1	-	.	-	.	.	.	.
COc1ccccc1NC(=O)Nc1cnccn1	-	-	-	-	-	-	.
O=C(N/N=C/c1cn(-c2cccs2)nc1-c1ccccc1)c1ccccc1Br	-	?	-	-	-	-	.
CCN(CC)S(=O)(=O)c1ccc(N2CCOCC2)c(NC(=O)c2c3c(nc4ccccc24)CCC3)c1	-	-	-	-59	16µM	?	?
CCC1S/C(=N/C(=O)NC2CCCCC2)NC1=O (configuration not stated)	-	-	-	-	-	-	.
Cc1ccc(C=C2C(=O)c3ccccc3C2=O)s1	-	?	-	-	14µM	-	.	RECQ1 inh conf=?;ADP FP counter=-
Cc1ccc(S(=O)(=O)N2CCC(c3nc(-c4cccs4)nc4ccccc34)CC2)cc1	.	.	-	.	.	.	.
O=C(O)c1c2c(nc3ccc(Cl)cc13)CCC2	-	-[11.6 µM]	-	-	28.2µM	?	-
CC(C)CC1=C/C(=C/c2ccc(-c3ccccc3)o2)C(=O)O1	-	50µM	?	-68	25µM	?	.	RECQ1 inh conf=?
COc1cc(N2CCCC2)c(OC)cc1/C=C(/C#N)c1cccc(F)c1	-	-	-	-	4µM	-	.	RECQ1 inh conf=?;ADP FP counter=?
O=C(O)CCc1ccc(-c2ccc(Br)cc2)n1CC(=O)O	-	-	-	.	31.6µM	-	?
O=C(NC1(O)C(=O)c2ccccc2C1=O)c1ccccc1	?	-	-	-	-	?	.
CCCCn1c(NC(=O)c2ccco2)c(S(=O)(=O)c2ccc(C)cc2)c2nc3ccccc3nc21	-	?	-	-	?	?	-
N#Cc1c(-c2cccc(C(F)(F)F)c2)no[n+]1[O-]	.	.	.	.	.	-	.
COc1ccccc1NC(=O)C1CCN(c2cnccn2)CC1	-	.	-	.	.	.	.
C#CCn1c(=NC(=O)c2ccc(S(=O)(=O)N3CCCc4ccccc43)cc2)sc2cc(S(N)(=O)=O)ccc21	-	?	-	-	-	-	.	RECQ1 inh conf=-;ADP FP counter=-
NC(=O)COC(=O)c1ccc(Cl)c(S(=O)(=O)N2CCCCCC2)c1	-	-	-	-	-	-	.
Cc1ccc(-n2nc3c(N4CCCC(C(=O)NCc5ccccc5C)C4)nnc(C)c3c2C)cc1 (configuration not stated)	-	.	-	.	.	.	.
COCCCNC(=O)Cn1c(=O)n(-c2cccc(C)c2)c(=O)c2c1c1cc(C)ccc1n2C	-	.	-	.	.	.	.
O=C1Nc2ccccc2SC1c1ccccc1 (configuration not stated)	-	-	-	-	.	-	.
COc1cccc(C2=Nn3c(nnc3-c3ccccc3OC)SC2)c1	-	.	.	.	-	-	.
CC(C)(C)CC(C)(C)N=C1Nc2ccc(Cl)cc2N[C@]12C[C@H]1CCCC(=O)N3CC[C@@H](C2)[C@@H]13	.	.	-	.	.	.	.
O=C(Cn1c(=O)c2cccn2c2ccc(F)cc21)N1CCN(c2ccccc2F)CC1	-	.	-	.	.	.	.
Cc1ccc(Nc2c([N+](=O)[O-])c(=O)n(C)c3ccccc23)cc1	-	?	-	-	-	-	.
Nc1cc(=O)nc(SCC(=O)Nc2ccc(F)cc2)n1-c1cccc(Cl)c1	-	.	-	.	.	.	.
Cc1cccc(N(C)S(=O)(=O)c2nnc(NC(=O)C(C)(C)C)s2)c1	-	.	-	.	.	.	.
